Reference: PubChem BioAssay (Tox21)
Results filed as inconclusive are left out. Unmarked numbers belong to inactive results. Calls follow the shape of the full dose curve.
% is scaled to controls: 0 for no effect and ±100 for the full control effect.

Experiment: qHTS assay to identify small molecule agonists of the NFkB signaling pathway - cell viability counter screen (AID 1159515); also: nearly all actives have a fitted effect of over 55% in size
Conditions: NFkB-bla ME-180 viability, CellTiter-Glo luminescence, 5 h; series mostly up to 61 µM; activity, negative = cytotoxic: at the top concentration
Description: National Center for Advancing Translational Sciences [NCATS]
NIH Chemical Genomics Center [NCGC]
U.S. Environmental Protection Agency [EPA]
National Institutes of Environmental Health Sciences [NIEHS]
National Toxicology Program [NTP]
U.S. Food and Drug Administration [FDA]
Transcription factors and their stimulated target gene expression play pivotal roles across many cellular processes including responses to environmental stimuli. Proper regulation of associated pathways is critical to maintain cell health and function. Constitutive activation of transcription factor pathways has been implicated in tumors as it may block cellular functions such as apoptosis and lead to invasion and metastasis. One important transcription factor that stimulates gene expression in response to cytokines, UV radiation, and other stimuli is nuclear factor-kappa B (NFkB). To measure activation of the NFkB pathway, the CellSensor NFkB-bla ME-180 cell line (Life Technologies, Carlsbad, CA) that stably expresses beta-lactamase reporter gene under the regulation of a NF-kB response element was used. This assay allows measurement of the NFkB pathway activity induced by compounds in a ME-180 cell line. This system quantitates NF-kB activity using a FRET-based assay system where beta-lactamase expression disrupts FRET, allowing for fluorescent measurement of activity. This cell line has been used to screen the Tox21 10K compound library and to identify compounds that induce the NFkB pathway activity. The cytotoxicity of the Tox21 compound library against the NFkB-bla ME-180 cell line was tested in parallel by measuring cell viability using the CellTiter-Glo assay in the same wells.
Tox21 Assay Protocol Summary:
NFkB-bla ME-180 cells were dispensed at 2,000 cells/6 uL of assay medium per well into black wall/clear-bottom 1536-well plates using a Multidrop Combi (ThermoFisher Scientific, Waltham, MA) dispenser. After the assay plates were incubated at 37 C and 5% CO2 for an overnight, 23 nL of compounds dissolved in DMSO, positive controls or DMSO only was transferred to the assay plate by a Pintool station (Kalypsys, San Diego, CA). The assay plates were incubated at 37 C and 5% CO2 for 5 hr. One uL of LiveBLAzer B/G FRET substrate (Life Technologies) was added using a Flying Reagent Dispenser (Aurora Discovery, San Diego, CA) and the plates were incubated at room temperature for 1.5 hr. Fluorescence intensity (405 nm excitation, 460 nm and 530 nm emissions) was measured using an Envision plate reader (PerkinElmer, Shelton, CT). For cytotoxicity, 3 ul/well of CellTiter-Glo reagent was added into the assay plates using an FRD. After 30 min incubation at room temperature, the luminescence intensity was measured using a ViewLux plate reader (PerkinElmer).
For CCOC(=O)NNc1ccc(N(CC)CC(C)O)nn1 (stereo not given), the “activity, negative = cytotoxic” value was 4.23%.
In the case of CCCCCCCCCCC[C@@H](C[C@@H]1OC(=O)[C@H]1CCCCCC)OC(=O)[C@H](CC(C)C)NC=O, the “activity, negative = cytotoxic” value is reported as -17.5%.
For CN(C)CCN1CCN(c2cccc(Cl)c2)C1=O, the “activity, negative = cytotoxic” value was 2.06%.
For O=C1CCCCCCCCCCCCCCCO1, the “activity, negative = cytotoxic” value was 3.77%.
With CCN(CC)c1ccc2c(-c3ccc(S(=O)(=O)O)cc3S(=O)(=O)[O-])c3ccc(=[N+](CC)CC)cc-3oc2c1 the “activity, negative = cytotoxic” value was -18% [at 78.8 µM].
With COc1ccc2cc1Oc1ccc(cc1)C[C@H]1c3c(cc4c(c3Oc3cc5c(cc3OC)CCN(C)[C@@H]5C2)OCO4)CCN1C the “activity, negative = cytotoxic” value was -19.9%.
In the case of CCCNCCC, the “activity, negative = cytotoxic” value is reported as 2.74% [at 78.8 µM].
With CCOC(=O)Cn1cccc1-c1nc(-c2ccc(OC)cc2)c(-c2ccc(OC)cc2)s1 the “activity, negative = cytotoxic” value was -16.7%.
For CCCC(=O)OC(C)(C)Cc1ccccc1, the “activity, negative = cytotoxic” value was -11.3%.
For c1ccc(SSc2ccccc2)cc1, the “activity, negative = cytotoxic” value was -19.2% [at 78.8 µM].
For CCCCOC(=O)CC, the “activity, negative = cytotoxic” value was 6.13%.
With COC(C)=O the “activity, negative = cytotoxic” value was -2.17% [at 78.8 µM].
In the case of CCc1ccc(Br)cc1, the “activity, negative = cytotoxic” value is reported as -13.8% [at 78.8 µM].
With CN(C)Cc1cc(C(C)(C)C)c(O)c(C(C)(C)C)c1 the “activity, negative = cytotoxic” value was -8.12%.
In the case of Oc1c(I)cc(Cl)c2cccnc12, the “activity, negative = cytotoxic” value is reported as 25.3%.
In the case of O=C(c1ccc(O)c(O)c1)c1ccc(O)cc1O, the “activity, negative = cytotoxic” value is reported as 15.7%.
For CCc1oc2ccccc2c1C(=O)c1cc(I)c(O)c(I)c1, the “activity, negative = cytotoxic” value was -0.743%.
With COc1cccc(OC)c1C(=O)O the “activity, negative = cytotoxic” value was -1.6%.
With Clc1nnc(Cl)c2ccccc12 the “activity, negative = cytotoxic” value was 9.16%.
In the case of O=[N+]([O-])c1cccc(C(F)(F)F)c1, the “activity, negative = cytotoxic” value is reported as -5.79% [at 78.8 µM].
For ClCCl, the “activity, negative = cytotoxic” value was -1.35%.
In the case of Nc1ccc(NCCO)c([N+](=O)[O-])c1, the “activity, negative = cytotoxic” value is reported as 3.81%.
For CCC(CC)(CC(=O)Nc1cccc(/C=C/c2nc(C3CCC3)cs2)c1)C(=O)O, the “activity, negative = cytotoxic” value was 14.7%.
With Cc1cc(C)c(/C=C2\C(=O)Nc3ccccc32)[nH]1 the “activity, negative = cytotoxic” value was -7.7%.
With CN1CCCCC1CCN1c2ccccc2Sc2ccc(S(C)=O)cc21 (stereo not given) the “activity, negative = cytotoxic” value was -15.9%.
In the case of COc1cccc2c1C(=O)c1c(O)c3c(c(O)c1C2=O)C[C@@](O)(C(C)=O)C[C@@H]3O[C@H]1C[C@H](N)[C@H](O)[C@H](C)O1, the “activity, negative = cytotoxic” value is reported as -14% [at 78.8 µM].
With Clc1sc(Cl)c(Cl)c1Cl the “activity, negative = cytotoxic” value was -7.38%.
With CCC(C)n1ncn(-c2ccc(N3CCN(c4ccc(OC[C@H]5CO[C@](Cn6cncn6)(c6ccc(Cl)cc6Cl)O5)cc4)CC3)cc2)c1=O (stereo not given in full) the “activity, negative = cytotoxic” value was -12.8%.
In the case of CC1=Nc2ccccc2C1(C)C, the “activity, negative = cytotoxic” value is reported as 1.47%.
With COC(=O)c1ccccc1C the “activity, negative = cytotoxic” value was 3.64%.
In the case of CC1(C)CCC[C@]2(C)[C@H]3CC(=O)O[C@]3(C)CC[C@@H]12, the “activity, negative = cytotoxic” value is reported as -18%.
With CCCCNS(=O)(=O)c1ccc(C)cc1 the “activity, negative = cytotoxic” value was 1.41%.
In the case of O=C(O)c1cc(N=Nc2ccc([N+](=O)[O-])cc2)ccc1O, the “activity, negative = cytotoxic” value is reported as -6.18%.
In the case of CCCCOC(=O)CO, the “activity, negative = cytotoxic” value is reported as -0.305%.
With Cl[Si](Cl)(c1ccccc1)c1ccccc1 the “activity, negative = cytotoxic” value was -19.5% [at 78.8 µM].
With Nc1ccc(C(=O)O)c(O)c1 the “activity, negative = cytotoxic” value was -2.35%.
With Cc1ccc(N/N=c2\c(=O)cc/c(=N\Nc3ccc(S(=O)(=O)O)cc3)c2=O)c(C)c1 the “activity, negative = cytotoxic” value was 6.24%.
In the case of O=C1c2ccccc2C(=O)N1SC1CCCCC1, the “activity, negative = cytotoxic” value is reported as -6.82%.
For CCCCCC/C=C\CCCCCCCC(=O)O, the “activity, negative = cytotoxic” value was -30.3%.
With c1ccsc1 the “activity, negative = cytotoxic” value was -1.16%.
